Assay outcomes: PubChem, National Center for Advancing Translational Sciences (NCATS)
NPSR antag: blocks cAMP signaling of the human neuropeptide S receptor. Q6W5P4. CHO-NPSR cells, cAMP TR-FRET, antagonist mode. Potency, µM (top dose mostly 38.3 µM), inactives show top-dose activity change, negative = inhibition, hits mostly inhibitors. actives 1% (n = 220,000); note: nearly all actives have a fitted effect of over 50% in size
Tau fibril FP: blocks human tau fibril formation measured by polarization; P10636; K18 P301L tau heparin fibrillization, Alexa594 FP, 6 h; Potency, µM (top dose mostly 57.7 µM), inactives show at the highest dose activity, negative = inhibition, usual class: inhibitors; actives 0.39% (n = 280,000); note: nearly all actives have a fitted effect of over 55% in size
Target sequence (P10636 561-689 P618L limits assumed): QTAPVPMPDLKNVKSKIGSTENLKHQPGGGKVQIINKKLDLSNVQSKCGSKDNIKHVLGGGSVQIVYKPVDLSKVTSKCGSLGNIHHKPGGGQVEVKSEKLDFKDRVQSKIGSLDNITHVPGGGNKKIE
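Quantitative HTS format: compounds meet 15 uM recombinant K18 P301L tau and Alexa 594-tau tracer in 100 mM sodium acetate pH 7; 20 uM heparin triggers fibrillization at 37 C over 6 hr; FP gives the signal.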
Tau ThT inhib: tau fibrillization inhibition (ThT binding); Potency, µM (series often up to 57.4 µM), inactives show at the highest dose activity, negative = inhibition, usual class: inhibitors; P10636; AID 1460; actives 2.1% (n = 270,000); recombinant tau K18 P301L, heparin-induced fibrillization, ThT fluorescence; note: nearly all actives have a fitted effect of over 55% in size
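Using a mix of unlabeled (15 uM) and Alexa 594-labeled (0.24 uM) tau K18 P301L, heparin-triggered fibrillization over 6 hr at 37 C was scored by ThT fluorescence.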
ALDH1A1 block: ALDH1A1 (human) enzyme inhibition | Purified ALDH1A1, NADH fluorescence, propionaldehyde substrate | Potency, µM (doses to about 75.3 µM), without a hit: at the highest dose activity, negative = inhibition, actives largely listed as inhibitors | P00352 | AID 1030 | actives 7.3% (n = 220,000); active = well fitted inhibition curve with a large enough effect, not every such curve was filed as active; inconclusive = small, poorly fitted or top-dose-only effect, or another doubt; inactive = no such curve, though single readings can be large or run the other way;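 note: plate controls were no enzyme wells and a reference inhibitor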
Target sequence (P00352 whole entry, looked up): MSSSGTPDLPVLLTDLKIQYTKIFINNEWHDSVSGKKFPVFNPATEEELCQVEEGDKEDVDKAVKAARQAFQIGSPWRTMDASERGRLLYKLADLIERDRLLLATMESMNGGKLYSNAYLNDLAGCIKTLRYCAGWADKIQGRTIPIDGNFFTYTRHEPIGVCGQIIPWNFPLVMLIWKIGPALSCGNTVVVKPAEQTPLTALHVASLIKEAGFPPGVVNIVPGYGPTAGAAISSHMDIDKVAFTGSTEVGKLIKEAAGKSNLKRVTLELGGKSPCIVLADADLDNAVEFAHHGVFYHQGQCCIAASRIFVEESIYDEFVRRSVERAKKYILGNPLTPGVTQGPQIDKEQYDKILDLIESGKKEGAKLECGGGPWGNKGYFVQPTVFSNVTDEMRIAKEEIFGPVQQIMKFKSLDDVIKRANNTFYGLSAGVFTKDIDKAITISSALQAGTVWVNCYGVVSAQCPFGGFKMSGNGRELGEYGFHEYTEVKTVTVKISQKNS
Tau fluor cs: counter-screen for tau fibril formation inhibitors; actives 0.93% (n = 280,000); tau K18 P301L (four-repeat tau fragment) Alexa594 fluorescence, heparin fibrillization; Potency, µM (series often up to 57.7 µM), inactives show at the highest dose activity change, negative = decrease; AID 1463; note: nearly all actives have a fitted effect of over 55% in size
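Human K18 P301L tau (15 uM unlabeled plus 0.24 uM Alexa 594-labeled, final) in 100 mM sodium acetate pH 7 was mixed with compound and 20 uM heparin and incubated 6 hr at 37 C.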
HPGD block: inhibitors of human 15-hydroxyprostaglandin dehydrogenase (HPGD); P15428; actives 4.3% (n = 150,000); purified HPGD, NADH fluorescence kinetic, PGE2 substrate; Potency, µM, for inactives: at the top dose activity change, negative = inhibition, actives largely listed as inhibitors; AID 894; active = well fitted inhibition curve with a large enough effect, not every such curve was filed as active; inconclusive = small, poorly fitted or top-dose-only effect, or another doubt; inactive = no such curve, though single readings can be large or run the other way
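20 nM HPGD preincubated 15 min at room temperature with compound in 50 mM Tris-HCl pH 8, 0.01% Tween 20. Started with 1 mM NAD+ and 30 uM prostaglandin E2; NADH fluorescence (360/450 nm) read 5 times over 30-s intervals, last minus first.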
Active calls of the source: *; ? = inconclusive; · = no result given; [ ] = dose if it differs, or a comment. An excerpt weighted towards active compounds, which were near 9.5% of everything screened. Unless noted, calls come from the whole dose curve; as a rule, active = well fitted curve in the direction sought with a large enough effect; inconclusive = small, poorly fitted or top-dose-only effect, or another doubt; inactive = no such curve, though single readings can be large; an effect the other way counts as inactive or inconclusive. Unless noted, % is set by controls: 0 for no effect and ±100 for the full control effect; potency is the fitted concentration of half-maximal effect.

SMILES	NPSR antag	Tau fibril FP	Tau ThT inhib	ALDH1A1 block	Tau fluor cs	HPGD block
Cc1ccc(COc2ccsc2C(=O)NNC(N)=S)cc1	0.4%	-4.1%	-11.1%	2.5%	-8.1%	·
COc1ccc(N=Cc2ccc(-c3ccccc3)o2)cc1	-12.7%	-3.4%	-12.6%	3.16µM*	-8.4%	·
NC(=O)c1ccsc1NC(=O)c1ccc(S(=O)(=O)N2CCCC2)cc1	2µM*	-7.4%	-0.3%	?	-20.9%	·
COc1cc2nncc(SCc3ccc(Cl)c(Cl)c3)c2cc1OC	·	·	·	-12.9%[13.5 µM]	·	-4.7%
C=CCNC(=O)c1ccccc1Cl	-10.3%[46.1 µM]	-1.0%	-1.6%	-3.3%	-2.2%	15.8µM*
COc1cccc(CNC(=O)CCc2c(C)nn(-c3ccc(N4CCCC4)nn3)c2C)c1	·	1.0%	-3.5%	·	1.9%	·
Cc1ccc(-c2nnn(CC(=O)N(Cc3ccco3)C(C(=O)NC(C)(C)C)c3cccs3)n2)o1 (stereo unspecified)	-5.4%[46.1 µM]	1.2%	-18.0%	28.2µM*	-7.7%	-2.6%
Cc1cccc(Sc2c([N+](=O)[O-])ncn2C)c1	-5.4%[46.1 µM]	2.5%	3.6%	0.1%	3.6%	5.01µM*
Cc1nnc(NC(=O)CSc2nnc(Cc3cccn3C)n2C)s1	-27.2%[46.1 µM]	-9.7%	-9.3%	22.4µM*	-2.8%	-9.2%
COc1ccc(/C=N/Nc2nc3ccccc3s2)cc1O	-26.4%	9.0%	12.6µM*	-4.2%	12.6µM*[quencher]	·
CC(=O)Oc1ccc(N2C(=O)C3C4C=CC(O4)C3C2=O)cc1 (stereo unspecified)	-15.9%[46.1 µM]	-4.2%	?	0.447µM*	-13.3%	31.6µM*
COc1cc(/C=C/C2=NC(=O)C(C)(C)O2)ccc1O	1.6%[46.1 µM]	-1.3%	-15.3%	?	-0.8%	-25.1%
Cc1ccsc1CN1CC(=O)N(c2c(C)cccc2C)C1=S	-13.4%	5.6%	-19.2%	5.9%	-22.2%	·
CC1(c2ccccc2)CC(C)(C)N2C(=O)C3(C(C#N)=C(N)Oc4cc(O)ccc43)c3cccc1c32 (stereo unspecified)	?	25.1µM*	-19.4%	1.1%	?	-11.3%
O=C(Cc1ccccc1)N/N=C/C=C/c1ccccc1[N+](=O)[O-]	1.5%	-11.9%	-3.6%	2.2%	-3.3%	·
S=c1[nH]nc(-c2ccco2)n1/N=C/C=C/c1ccccc1	-19.8%[46.1 µM]	0.7%	?	?	-15.4%	14.1µM*
O=c1[nH]c(/C(Cl)=C/c2c(F)cccc2Cl)nc2cc(Cl)ccc12	-11.2%	-5.1%	11.5%	0.5%	13.1%	?
N#C/C(=C(/O)c1ccc(C(=O)c2ccccc2)cc1)c1nc2ccccc2[nH]1	-11.1%	6.1%	-8.3%	15.2%	6.8%	·
Cc1ccccc1NC(=O)Cn1nnc2c(cnn2-c2ccc(F)cc2)c1=O	-4.2%[46.1 µM]	-6.4%	-0.8%	2.7%	-6.3%	-13.4%
Cc1cc(C)cc(N2C(=O)CN(Cc3sccc3C)C2=S)c1	-7.8%	8.1%	-2.6%	0.4%	-1.2%	28.2µM*
COc1ccccc1NC(=O)CN1CCN(CC(=O)Nc2ccc(OCc3ccccc3)cc2)CC1	-8.9%[46.1 µM]	2.5%	?	?	-20.1%	-6.8%
CCO	·	·	·	?	·	-4.6%
COc1cc(/C=N/NC(=O)c2cccnc2)ccc1OS(=O)(=O)c1ccc(C)cc1	-4.2%	?	3.7%	3.55µM*	?	-19.2%
CC(=O)Oc1ccc(N2C(=O)CC(N3CCOCC3)C2=O)cc1 (stereo unspecified)	2.6%[46.1 µM]	4.9%	-7.4%	31.6µM*	5.3%	-5.0%
Fc1cccc(Oc2nc3ccccc3n3cccc23)c1	-23.4%[46.1 µM]	?	-10.3%	?	-19.3%	?
SMILES	NPSR antag	Tau fibril FP	Tau ThT inhib	ALDH1A1 block	Tau fluor cs	HPGD block
NS(=O)(=O)c1ccc(CCNCC(=O)N2CCC(Cc3ccccc3)CC2)cc1	-36.8%	1.2%	5.9%	10µM*	-0.5%	·
COc1cc(/C=N/NC(=O)c2cc(-c3ccco3)nc3ccccc23)cc(OC)c1O	27.1%	10.8%	?	22.4µM*	?	·
CC1CCCN(C(=S)SCC(=O)c2cc(Br)cc(Br)c2O)C1 (stereo unspecified)	43.1%	?	15.8µM*	25.1µM*	?	·
COc1ccc(NC(=O)NCCN2C(=O)C3C4C=CC(C4)C3C2=O)cc1 (stereo unspecified)	7.9%	3.1%	-6.0%	?	-7.7%	2.3%
O=C(c1ccc2c(c1)N(Cc1ccccc1F)C(=O)c1ccccc1S2(=O)=O)N1CCC(Cc2ccccc2)CC1	·	0.0%	-0.1%	·	-9.5%	·
COc1ccc(C(=O)NCC(=O)OCC(=O)NCCC2=CCCCC2)cc1	6.0%	3.2%	0.9%	15.8µM*	-5.6%	·
O=C(Cc1ccc2c(c1)CCCC2)Nc1ccc2ccccc2c1	-10.8%	-13.4%	?	22.4µM*	?	?
CC12C=C(/C=C/c3ccc(Br)cc3)C(C)(C1)C(c1ccc(Br)cc1)CC2=O (stereo unspecified)	·	-3.9%[11.6 µM]	-4.4%[11.5 µM]	2.8%[13.5 µM]	-2.5%[11.6 µM]	·
CCOc1cccc(C(=O)N(Cc2ccc(F)cc2)Cc2ccco2)c1	·	-0.6%	?	·	-14.9%	·
O=C(N/N=C1/C[C@@H](O)[C@@H](O)[C@@H]2[C@H]3C(=O)N(c4ccc(F)cc4F)C(=O)[C@@H]3CC[C@H]12)OCc1ccccc1	·	11.2%[11.6 µM]	-1.4%[11.5 µM]	?	5.5%[11.6 µM]	·
CCC(=O)N(CC(=O)Nc1sc(C)c(C)c1C(N)=O)C1CCCC1	4.0%	-0.5%	-4.7%	8.91µM*	-10.7%	·
COc1cc(OC)c(NC(=O)Cn2cccc2)cc1Cl	-3.3%[46.1 µM]	-4.5%	-9.7%	-10.6%	-12.0%	-7.1%
COc1ccc(-c2nc(-c3cccs3)c(-c3cccs3)[nH]2)cc1O	10µM*	-1.6%	12.6µM*	?	12.6µM*[quencher]	?
COc1ccc(Nc2nc(N)nc(CSC(=S)N3CCCCC3)n2)cc1	-4.0%	6.1%	-18.2%	?	?	·
COc1cccc(C2C(C#N)=C(N)Oc3c2oc(CO)cc3=O)c1 (stereo unspecified)	0.6%[46.1 µM]	-2.3%	-1.4%	8.3%	-0.1%	-15.6%
CN1CCN(C(=O)/C(=C\c2ccccc2)c2ccccc2)CC1	0.6%[46.1 µM]	?	-5.1%	10.0%	-12.3%	17.8µM*
O=C(NC(=S)Nc1cccc2ncccc12)c1cccs1	-38.8%	-9.2%	-8.5%	?	0.5%	·
N=C1[C@@H](O)[C@]2(I)c3ccccc3N3C(=N)[C@H](O)[C@@H]4c5ccccc5N1[C@@H]4[C@@H]32	·	·	·	-4.0%[13.5 µM]	·	3.98µM*
N#Cc1ccc(NCC(=O)Nc2ccc3c(c2)OCCO3)cc1	-0.3%	6.0%	-20.1%	12.6µM*	-11.4%	·
